Each compound was assayed against Integrin alpha-4 (Homo sapiens) (UniProt P13612) (assay: VLA-4 pocket occupancy via HUTS-21 epitope – U937 cells, powder samples, set 2, SAR follow-up (AID 588448)). Details: HUTS-21 LIBS mAb binding, flow cytometry; series mostly up to 66.7 µM; inhibition: at the top concentration;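 active = half-maximal concentration under 30 µM, fit with over 36% top-dose inhibition and error below a fifth of it; inactive = the rest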.
Sequence of Integrin alpha-4 (Homo sapiens) (P13612 whole entry, looked up): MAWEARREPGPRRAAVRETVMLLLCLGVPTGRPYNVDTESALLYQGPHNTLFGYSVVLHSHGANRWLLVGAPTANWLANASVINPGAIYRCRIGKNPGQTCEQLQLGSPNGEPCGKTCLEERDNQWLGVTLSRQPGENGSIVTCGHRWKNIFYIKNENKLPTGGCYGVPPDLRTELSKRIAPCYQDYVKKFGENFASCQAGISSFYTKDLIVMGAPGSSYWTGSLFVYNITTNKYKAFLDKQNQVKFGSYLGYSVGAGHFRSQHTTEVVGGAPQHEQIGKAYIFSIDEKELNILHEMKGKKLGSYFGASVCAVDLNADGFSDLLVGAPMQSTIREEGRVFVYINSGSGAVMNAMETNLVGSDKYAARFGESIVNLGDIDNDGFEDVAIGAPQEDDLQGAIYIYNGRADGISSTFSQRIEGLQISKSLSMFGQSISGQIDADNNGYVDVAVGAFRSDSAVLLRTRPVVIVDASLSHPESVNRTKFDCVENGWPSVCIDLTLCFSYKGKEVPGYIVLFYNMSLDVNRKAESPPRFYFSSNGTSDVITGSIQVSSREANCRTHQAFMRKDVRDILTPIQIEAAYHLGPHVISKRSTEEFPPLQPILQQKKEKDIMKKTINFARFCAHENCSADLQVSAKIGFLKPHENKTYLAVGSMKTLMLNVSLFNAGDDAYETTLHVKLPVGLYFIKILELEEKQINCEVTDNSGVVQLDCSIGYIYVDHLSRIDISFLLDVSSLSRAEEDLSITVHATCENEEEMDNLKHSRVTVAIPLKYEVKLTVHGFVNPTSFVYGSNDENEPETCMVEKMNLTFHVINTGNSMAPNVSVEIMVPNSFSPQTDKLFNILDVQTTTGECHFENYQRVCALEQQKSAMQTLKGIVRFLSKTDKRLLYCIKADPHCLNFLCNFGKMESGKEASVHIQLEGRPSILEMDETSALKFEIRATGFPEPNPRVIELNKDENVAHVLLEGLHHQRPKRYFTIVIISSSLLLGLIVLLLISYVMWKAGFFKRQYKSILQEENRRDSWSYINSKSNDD

inhibition, inactive:
Cn1cc(C(=O)N2CCCC2c2nc3ccccc3s2)cn1 (centres undefined) 7.19
Cc1nc(C)c(C(=O)N2CCCC2c2nc3ccccc3s2)s1 (centres undefined) 5.91
COc1cc(OCc2ccccc2)ccc1CN1CCN(C)CC1 -6.27
Cc1ccc(-c2nc(CN3C(=O)C4CC=CCC4C3=O)cs2)cc1 (centres undefined) 5.59
CN1CC(c2nc3ccccc3n2CCOc2ccccc2)CC1=O (centres undefined) -8.52
CCOc1ccccc1N1CC(c2nc3ccccc3n2C)CC1=O (centres undefined) 26.1
CSc1ccccc1OCc1cc(C(=O)N2CCCC2)no1 7.51
Cc1ccc(C)n1-c1ccc(C(=O)N(C)Cc2ccco2)cc1 2.7
Cc1cc(C(=O)N2CCCC2c2ccc3c(c2)OCCO3)sc1C (centres undefined) 5.59
Cc1oc(-c2cccs2)nc1CN1C(=O)C2CC=CCC2C1=O (centres undefined) 4.95
COc1ccc(C2CCCN2C(=O)c2sccc2C)cc1OC (centres undefined) 6.87
COCCn1c(C2CC(=O)N(c3cccc(C)c3)C2)nc2ccccc21 (centres undefined) -13.7
COc1ccc(-c2nn(Cc3ccccc3)cc2C(=O)N2CCC2)cc1 -0.18
COCC(=O)N1CCC2(CCCN(CCc3ccccc3)C2=O)C1 (centres undefined) 38
COc1ccccc1Cn1c(C2CC(=O)N(C)C2)nc2ccccc21 (centres undefined) 4.63
CCN1CC(c2nc3ccccc3n2CCOc2ccccc2)CC1=O (centres undefined) 14.6
COCCn1c(C2CC(=O)N(Cc3ccco3)C2)nc2ccccc21 (centres undefined) 7.51
CN(Cc1ccco1)C(=O)c1ccc(-n2cnc3ccccc32)cc1 13
CCn1c(C2CC(=O)N(c3ccccc3OC)C2)nc2ccccc21 (centres undefined) 39.6
Cc1nc2ccccc2n1CCc1noc(COc2ccccc2)n1 3.66
O=C(c1ccc(OCCN2CCCCC2)cc1)c1c(-c2ccc(O)cc2)sc2cc(O)ccc12 -87.7
CCOCCn1c(C2CC(=O)N(c3ccccc3)C2)nc2ccccc21 (centres undefined) 12.3
CCn1c(C2CC(=O)N(CCc3ccccc3)C2)nc2ccccc21 (centres undefined) 23.5
CCN1CC(c2nc3ccccc3n2Cc2ccccc2)CC1=O (centres undefined) 24.2
O=C1C2CC=CCC2C(=O)N1Cc1csc(Cc2ccccc2)n1 (centres undefined) 15.8
COCCn1c(C2CC(=O)N(c3ccccc3C)C2)nc2ccccc21 (centres undefined) 10.7
Cc1cc(C(=O)N2CCCC2c2nc3ccccc3s2)on1 (centres undefined) 22.9
CC(=O)N(C)Cc1nc2ccccc2n1CCOc1ccc(C)cc1 22.3
COc1ccccc1N1CCN(CC(=O)c2ccc(F)cc2)CC1 -8.2

Source: PubChem BioAssay AID588448 (NMMLSC, 2011)
